Compound activity (PubChem)
FECH inh – blocks human mitochondrial ferrochelatase activity. AID 1671448. purified FECH, Ni-mesoporphyrin absorbance 550 nm. 20,000 tested, 3.3% active. calls only at 10 µM (by protocol);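 active = enzyme reaction rate more than 3 SD below the solvent-only control wells on the same plate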;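 also: lower slope than DMSO wells means FECH inhibition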
Target sequence (P22830 whole entry, looked up): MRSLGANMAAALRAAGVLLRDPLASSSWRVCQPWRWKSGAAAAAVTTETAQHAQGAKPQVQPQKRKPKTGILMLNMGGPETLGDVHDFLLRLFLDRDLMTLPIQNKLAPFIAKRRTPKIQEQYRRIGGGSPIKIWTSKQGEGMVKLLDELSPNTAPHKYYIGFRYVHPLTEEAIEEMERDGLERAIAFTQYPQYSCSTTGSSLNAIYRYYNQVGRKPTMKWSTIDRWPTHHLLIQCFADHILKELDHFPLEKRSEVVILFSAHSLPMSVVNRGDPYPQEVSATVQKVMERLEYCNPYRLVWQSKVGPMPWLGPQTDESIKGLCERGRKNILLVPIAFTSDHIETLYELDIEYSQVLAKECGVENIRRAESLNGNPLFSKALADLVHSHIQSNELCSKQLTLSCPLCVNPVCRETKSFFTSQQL
An asterisk follows results filed as active; i = inactive; + = active, no number. Shown is part of a subset that was picked to be rich in hits.

SMILES	FECH inh
Cc1ccccc1S(=O)(=O)NCc1nc2cccnc2n1C1CCCC1	i
COCCNC(=O)C1(C)Cn2c(cc3ccsc32)C(=O)N1Cc1ccccc1 (stereo not given)	i
CCc1cc(Sc2ccccc2NC(=O)Cc2ccc(OC)cc2)n2nc(C)nc2n1	+
COc1ccc(NC(=O)N2CCN(c3cc(-c4ccc(OC)cc4)ncn3)CC2)cc1	i
O=C(CCn1cncn1)Nc1ccccc1C(=O)n1cnc2ccccc21	i
COc1ccc(-c2ccnc3[nH]ccc23)cc1OC	i
CCc1c(C)nc2ncnn2c1Sc1ccc(NC(=O)Nc2ccccc2Br)cc1	i
CCOc1ccc(NC(=O)NCCn2c(-c3ccncc3)nc3cccnc32)cc1	i
Cc1cccc(C(=O)Nc2nc3n(n2)C(c2c(F)cccc2Cl)C=C(c2ccc(Cl)cc2)N3)c1 (stereo not given)	+
CCCCNC(=O)c1nc(N2CCCC2)c2oc3ccccc3c2n1	i
O=C(NCCc1nc2ccccc2[nH]1)c1cc(COc2ccccc2)[nH]n1	i
CCc1c(C)nc2ncnn2c1Sc1ccccc1NC(=O)Nc1ccc(C)cc1	i
Cc1cccc(CN2CCN(CC(=O)Nc3c(C)cc(C)cc3C)S2(=O)=O)c1	i
CC(C)CN(Cc1cnn(C)c1)C(=O)c1ncccc1C(=O)c1ccccc1	i
O=C(NC1CC1)c1cc2n(n1)CCN(C(=O)c1scc3c1OCCO3)C2	i
Cc1ccc(C2=CC(c3ccc(Cl)cc3)n3nc(NC(=O)CC(C)C)nc3N2)cc1 (stereo not given)	+
Cc1ccccc1-c1nc2nc(CNC(C)C)cc(=O)n2[nH]1	i
Cc1cccc(OCCN2CCCCC2CO)c1C (stereo not given)	+
Cc1ccc(C(=O)Nc2cc(C)nn2-c2ncnc3c2cnn3-c2cccc(Cl)c2)cc1	i
COc1ccccc1N1CCN(c2ncnc3c2CCNC3)CC1(C)C	i
COc1ccccc1N1CCN(S(=O)(=O)c2cc(N3C(=O)CCS3(=O)=O)ccc2C)CC1	i
CC(C)C(=O)N1CCC(CNc2nccc(CCC(F)(F)F)n2)CC1	i
O=C(NCc1ccccn1)C1(Oc2cccc3ncccc23)CCNCC1	i
COc1cccc(Nc2nc(NCC(C)O)nc3c2cnn3-c2ccccc2)c1 (stereo not given)	i
O=C(NCC1CCN(Cc2ccccc2F)CC1)c1ccc(CN2C(=O)CCn3nccc32)cc1	i
SMILES	FECH inh
Cc1ccc(Cl)c(CN2CCC(Cc3nnc(CO)n3C)CC2)c1F	+
COc1ccccc1CNC(=O)c1[nH]cnc1C(=O)NCCN(C)C	i
Cc1ccccc1-c1cc(N2CCN(S(=O)(=O)c3ccc(Br)cc3)CC2)ncn1	i
COc1ccc(N2C(=O)CCS2(=O)=O)cc1S(=O)(=O)N1c2ccccc2CC1C (stereo not given)	i
CCn1c(CNS(=O)(=O)c2ccccc2C)nc2cccnc21	i
CCn1c(C2CCN(C(=O)c3cnc(C)cn3)CC2)nn(C)c1=O	i
COCCNc1cc(-c2ccc3ncsc3c2)c2cc[nH]c2n1	i
O=S(=O)(NCc1ccccc1)N1CCCC(OCc2ccccn2)C1 (stereo not given)	i
CC(C)c1cc(=O)n2[nH]c(CNc3ccccc3)nc2n1	+
CCCC(=O)Nc1nc2n(n1)C(c1c(F)cccc1Cl)C=C(c1ccccc1)N2 (stereo not given)	+
COc1ccc(OC)c(S(=O)(=O)NCCn2c(-c3ccccc3)nc3cccnc32)c1	i
CCCC(=O)Nc1cc(C)ccc1OCc1cc(=O)n2oc(C)cc2n1	i
CNC(=O)c1nc(CN2CCC(O)(CN(C)C)C2)no1 (stereo not given)	i
Cc1ccccc1Nc1oc2c(c1-c1ccccc1F)c(=O)n(C)c(=O)n2C	i
COc1ccc(NC(=O)CN(C)S(=O)(=O)c2ccc(C(=O)N3CCOCC3)s2)cc1	+
O=C(Cc1ccccc1F)NCc1ccccc1Cn1cccn1	i
O=c1c2c(nc3nc(CNc4ccccc4F)[nH]n13)CCC2	i
CC(C)Cn1c(CNS(=O)(=O)c2ccc(Cl)cc2)nc2cccnc21	i
CCNC(=O)COc1nc(CC)nc2onc(-c3ccc(F)cc3)c12	+
CCc1ccc2c(c1)-c1ccccc1S(=O)(=O)N2CC(=O)NCc1cccnc1	+
COc1ccc(NC(=O)CN2CCCN(Cc3ccc(C)cc3)S2(=O)=O)c(OC)c1	i
Cc1ccc(NC(=O)CN2C(=O)CN(C)C(=O)c3ccccc32)cc1	i
CCc1cc(CN(C)C(=O)c2cn3c(n2)CNCC3)on1	i
Cc1ccccc1N1C(=O)N(CC(=O)NC2CCCC2)c2ccccc2S1(=O)=O	i
CCCN(CCC)c1nc(Nc2cccc(Cl)c2)c2cnn(-c3ccccc3)c2n1	i
SMILES	FECH inh
COc1ccc(Nc2cc(C(C)C)nc3nc(-c4cccnc4)nn23)cc1	i
CCS(=O)(=O)N1CCN(c2cc(-c3cccc(OC)c3)ncn2)CC1	i
Cc1cc(C)c(NC(=O)CN2CCN(Cc3ccc(F)cc3)S2(=O)=O)c(C)c1	+
CCOCCCNC(=O)C1CCN(c2ccc(-c3cccc(C)c3)nn2)CC1	i
Cc1ccc(NCc2cc(=O)n3[nH]c(NCc4ccccc4)nc3n2)cc1Cl	i
COc1ccc(OC)c(Nc2nc(NCc3ccccc3Cl)nc3c2cnn3-c2ccccc2)c1	+
CCc1nc(C2CC(=O)Nc3cc(O)c(C)cc32)c(C)[nH]1 (stereo not given)	i
Cc1ccc(Nc2oc3c(c2-c2ccccc2)c(=O)n(C)c(=O)n3C)c(C)c1	i
OC1CCN(c2ccnc(NCCc3ncc[nH]3)n2)CC1	i
Cc1cccc(NS(=O)(=O)c2cc(-c3ccc(=O)[nH]n3)ccc2Cl)c1C	i
Cc1cccc(CN2CCCN(CC(=O)Nc3ccc(C)cc3C)S2(=O)=O)c1	+
CC1c2cccn2CCN1C/C=C/c1ccco1 (stereo not given)	i
Cc1ccc(CN2CCC(CNC(=O)CN3CCOC3=O)CC2)o1	i
CCCOC1CCCN(C(=O)C2(N)CC2)C1 (stereo not given)	i
Cn1c(=O)n(CCN2CCOCC2)c(=O)c2cnc(-c3cccs3)nc21	i
Cn1c(=O)n(C)c2cc(Cn3cnc(-c4ccccc4)c3C3CC3)ccc21	i
Cc1cccc(NC(=O)CN2C(=O)CC(c3ccccc3)=Nc3ccccc32)c1C	i
COC(=O)c1cc2ccsc2n1CC(=O)Nc1cccc(Cl)c1	i
C=CCc1ccccc1OCCN(C)C(=O)c1c[nH]c2c(C)cccc2c1=O	i
CCCNC(=O)c1[nH]cnc1C(=O)NC1CCCCNC1=O (stereo not given)	i
